In PubChem BioAssay (NCI):
This is part of a sample that, as a whole, favours compounds with a hit. Of some 79,000 tested, about 15% had one in any assay. A number with no mark means an inactive call. The source made the active and inactive calls. Rule as the data show it: active = growth inhibition above about 70%; inactive = the rest.

Tests used:
[1] = NCI Yeast Anticancer Drug Screen. Data for the rad50 strain (AID 155);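 also: 0% = growth of vehicle-only cultures of the same strain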; details: S. cerevisiae rad50 strain growth inhibition, active compounds read high
In short: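 Compounds were tested on a yeast strain with an engineered DNA damage repair alteration; the reported value is growth inhibition normalised to vehicle treatment.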

[2] = NCI Yeast Anticancer Drug Screen. Data for the mec2-1 strain (AID 157); details: S. cerevisiae mec2-1 strain, active compounds read high
In short: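 Vehicle-treated cultures served as reference for growth inhibition of compound-exposed mec2-1 yeast.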

[3] = NCI Yeast Anticancer Drug Screen. Data for the sgs1 mgt1 strain (AID 161);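 also: 0% = growth of cultures given vehicle only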; details: S. cerevisiae sgs1 mgt1 strain, active compounds read high
In short: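 Mutant yeast exposed to compound; growth scored against vehicle-only wells.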

[4] = NCI Yeast Anticancer Drug Screen. Data for the cln2 rad14 strain (AID 165);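 also: 0% = growth equal to vehicle treated cultures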; details: S. cerevisiae cln2 rad14 strain, active compounds read high
In short: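 Each compound was tested on cln2 rad14 yeast. Inhibition of growth was calculated against vehicle-exposed controls.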

[5] = NCI Yeast Anticancer Drug Screen. Data for the bub3 strain (AID 167); details: S. cerevisiae bub3 mutant strain, active compounds read high
In short: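 Growth of a checkpoint-deficient yeast mutant is measured after compound exposure. Values represent inhibition relative to vehicle.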

[6] = NCI Yeast Anticancer Drug Screen. Data for the mlh1 rad18 strain (AID 175); details: S. cerevisiae mlh1 rad18 strain growth inhibition, active compounds read high
In short: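 Vehicle-treated cultures served as the reference for growth inhibition in a yeast strain carrying DNA damage repair alterations exposed to each compound.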

[7] = at 5.0 µM (retest, dose inferred, filed as 0.5)
[8] = at 50.0 µM (retest, dose inferred, filed as 5.0)

SMILES | growth inhibition [1, 7] | growth inhibition [1, 8] | growth inhibition ([1]; at 50.0 µM) | growth inhibition [2, 7] | growth inhibition [2, 8] | growth inhibition ([2]; at 50.0 µM) | growth inhibition [3, 7] | growth inhibition [3, 8] | growth inhibition ([3]; at 50.0 µM) | growth inhibition [4, 7] | growth inhibition [4, 8] | growth inhibition ([4]; at 50.0 µM) | growth inhibition [5, 7] | growth inhibition [5, 8] | growth inhibition ([5]; at 50.0 µM) | growth inhibition [6, 7] | growth inhibition [6, 8] | growth inhibition ([6]; at 50.0 µM)
C1CCNCC1.O=C([CH-]C(=O)C(F)(F)F)c1ccc2c(c1)C(=O)c1ccccc1-2.O=C([CH-]C(=O)C(F)(F)F)c1ccc2c(c1)C(=O)c1ccccc1-2.O=C([CH-]C(=O)C(F)(F)F)c1ccc2c(c1)C(=O)c1ccccc1-2.O=C([CH-]C(=O)C(F)(F)F)c1ccc2c(c1)C(=O)c1ccccc1-2.[Eu+3] | 54% | 79% (active) | 70.3% (active) | 42% | 64% | 20.2% | 15% | 58% | 52.2% | 54% | 77% (active) | 61.5% | 34% | 71% (active) | 52.2% | 40% | 69% | 49.1%
CC(=O)[O][Hg][c]1ccc(N)[c]([Hg][O]C(C)=O)c1 | 99% (active) | 98% (active) | 99.5% (active) | 99% (active) | 99% (active) | 99.5% (active) | 99% (active) | 99% (active) | 99.5% (active) | 99% (active) | 98% (active) | 98.7% (active) | 99% (active) | 99% (active) | 99.2% (active) | 99% (active) | 99% (active) | 99.1% (active)
O=[N+]([O-])/C=C/c1ccc(Cl)cc1 | 79% (active) | 99% (active) | 99% (active) | 59% | 100% (active) | 99.8% (active) | 54% | 100% (active) | 99.5% (active) | 19% | 99% (active) | 99% (active) | 45% | 99% (active) | 99.5% (active) | 80% (active) | 99% (active) | 99.5% (active)
COC12c3c(C)cc(O)c4c(=O)occ(c34)C(=O)C1C13COC(=O)c4c(O)cc(C)c(c41)C(=O)C2C3OC(C)=O (configuration not stated) | 45% | 99% (active) | 91.4% (active) | 32% | 100% (active) | 93% (active) | 69% | 99% (active) | 92.7% (active) | 63% | 100% (active) | 91.9% (active) | 71% (active) | 100% (active) | 91.1% (active) | 36% | 99% (active) | 91.9% (active)
[Se]C1=NCCN1 | 6% | 53% | 94.6% (active) | 7% | 34% | 92.3% (active) | 3% | 39% | 95.6% (active) | 6% | 48% | 77.8% (active) | 4% | 96% (active) | 84% (active) | 6% | 89% (active) | 92.2% (active)
CCN1CCC(O)(c2ccc(O)cc2)C(C(=O)c2ccc(O)cc2)C1 (configuration not stated) | -9% | -9% | 72% (active) | -9% | 8% | 82.6% (active) | 6% | 13% | 91.3% (active) | 18% | 21% | 7.1% | -9% | 19% | 13.3% | 1% | 29% | 86.7% (active)
CCCC(C)(COC(N)=O)COC(=O)NC1CC1 (configuration not stated) | -8% | 0% | 21.9% | -12% | 0% | 0.05% | -8% | 0% | 36.3% | -2% | -6% | 37.1% | 0% | -5% | -4.4% | 14% | 7% | -2%
NC(=S)C1=C(N)Oc2c(c(=O)oc3ccccc23)C1c1ccc(Br)cc1 (configuration not stated) | -7% | 66% | 20.1% | 10% | 73% (active) | 53.7% | 10% | 76% (active) | 57.9% | 16% | 85% (active) | 21.4% | 7% | 90% (active) | 62.6% | -2% | 91% (active) | 62.5%
COC1OC(CO)C(O)C(O)[CH]1[Hg][Cl] (configuration not stated) | 99% (active) | 99% (active) | 99% (active) | 99% (active) | 99% (active) | 99% (active) | 100% (active) | 100% (active) | 99% (active) | 99% (active) | 99% (active) | 99.2% (active) | 99% (active) | 99% (active) | 98.8% (active) | 99% (active) | 99% (active) | 98.8% (active)
Nc1ccc(C(=O)O)c(C(=O)O)c1.[Cl][Sn]([Cl])([Cl])[Cl] | 3% | -9% | 48% | 3% | 46% | 59.6% | 8% | 36% | 53.7% | -4% | -21% | 76.1% (active) | 1% | -2% | 80.8% (active) | -3% | 20% | 40.4%
C1OCC2[CH2][Hg][S][Hg][CH2]C1O2 | 29% | 95% (active) | 92.8% (active) | 34% | 97% (active) | 94.8% (active) | 67% | 98% (active) | 95.5% (active) | 19% | 95% (active) | 92.6% (active) | 20% | 96% (active) | 95.2% (active) | 36% | 94% (active) | 91.3% (active)
C1=CC2CCC[N-]C2N1.C1=CC2CCC[N-]C2N1.[I][Pt+2][I] (configuration not stated) | 4% | 99% (active) | 99% (active) | 9% | 99% (active) | 99.5% (active) | 10% | 99% (active) | 34.5% | 21% | 99% (active) | 98.2% (active) | 6% | 99% (active) | 99% (active) | 23% | 99% (active) | 98.8% (active)
O=C(O)c1cc(Cc2ccc(O)c(C(=O)O)c2)ccc1O (tested in a mixture with another compound) | 92% (active) | 32% | 42.6% | 76% (active) | 4% | 26.7% | 40% | 48% | 85% (active) | 31% | 41% | 14.1% | 33% | 36% | 72.7% (active) | 87% (active) | 36% | 74.4% (active)
CC1=C/C(=C2/N=C(N(C)C)SS2)C(C)=N1 | 11% | 78% (active) | 13.2% | 1% | 48% | -0.9% | 31% | 88% (active) | 8.85% | 9% | 48% | 15.4% | 23% | 66% | 43.9% | 5% | 71% (active) | 16.7%
CC1=CC2CC(C)=C(CC[C@]3(C)CC[C@H]([C@@H](C)C(=O)O)OO3)C(C)(C)C2CC1 (some centres not stated) | 41% | 98% (active) | 91.7% (active) | 59% | 99% (active) | 93.8% (active) | 69% | 99% (active) | 93% (active) | 41% | 98% (active) | 91.2% (active) | 52% | 98% (active) | 92.2% (active) | 60% | 98% (active) | 91.4% (active)
CCCCCCCCCC(=O)[O][Hg][c]1ccccc1 | 99% (active) | 99% (active) | 71.5% (active) | 100% (active) | 99% (active) | 99.7% (active) | 99% (active) | 100% (active) | 99.5% (active) | 99% (active) | 99% (active) | 99.4% (active) | 99% (active) | 98% (active) | 99.3% (active) | 99% (active) | 99% (active) | 99.1% (active)
N=C(N)c1ccc(NN=Nc2cccc3c2Oc2ccccc2O3)cc1 | 48% | 89% (active) | 80% (active) | 20% | 84% (active) | 78.1% (active) | 32% | 90% (active) | 74.6% (active) | 14% | 69% | 71% (active) | 10% | 80% (active) | 83.5% (active) | 17% | 83% (active) | 70.2% (active)
C[C@@H](O)[C@H]1/C=C/C=C\C(=O)O[C@@H]2C[C@H]3O[C@@H]4[C@@H]5OC5(C)CCC4(COC(=O)[C@H]4O[C@]4(C)[C@@H](O)CO1)[C@]2(C)[C@]31CO1 (some centres not stated) | 26% | 95% (active) | 91.4% (active) | 24% | 87% (active) | 92.5% (active) | 44% | 96% (active) | 92% (active) | 42% | 96% (active) | 90.4% (active) | 31% | 93% (active) | 91% (active) | 28% | 97% (active) | 90.2% (active)
O=C(O)C(Br)C(Br)C(=O)O.[Ag] (configuration not stated) | 99% (active) | 99% (active) | 98.8% (active) | 100% (active) | 100% (active) | 99.3% (active) | 99% (active) | 100% (active) | 98.7% (active) | 97% (active) | 99% (active) | 99.1% (active) | 99% (active) | 99% (active) | 98.8% (active) | 99% (active) | 99% (active) | 99.2% (active)
